Inhibition data for 104 molecules are collected here from PubChem BioAssay AID1220 (Sanford-Burnham Center for Chemical Genomics, 2008).

Structures are written as SMILES. The whole screen tested about 190,000 compounds, of which about 1,300 (0.68%) were called active. The full list was thinned out, with actives kept by preference. Unmarked numbers belong to inactive results. Cut-off read from the data, not from the text of the source: active = inhibition above about 50%; inactive = the rest.

Mannose-6-phosphate isomerase (Homo sapiens), sequence (P34949 whole entry, looked up): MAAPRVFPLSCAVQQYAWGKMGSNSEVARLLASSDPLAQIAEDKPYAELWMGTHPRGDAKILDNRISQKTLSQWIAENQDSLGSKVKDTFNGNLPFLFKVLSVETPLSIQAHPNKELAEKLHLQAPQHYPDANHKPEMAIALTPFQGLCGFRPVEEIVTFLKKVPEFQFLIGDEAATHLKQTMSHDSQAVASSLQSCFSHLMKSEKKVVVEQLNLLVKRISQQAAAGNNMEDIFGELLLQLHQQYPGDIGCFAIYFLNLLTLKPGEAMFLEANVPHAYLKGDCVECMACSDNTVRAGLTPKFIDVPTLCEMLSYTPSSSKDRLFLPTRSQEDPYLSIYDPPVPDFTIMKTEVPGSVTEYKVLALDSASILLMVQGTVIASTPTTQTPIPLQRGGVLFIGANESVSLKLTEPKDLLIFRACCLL

This assay addresses Mannose-6-phosphate isomerase (Homo sapiens) (UniProt P34949). The assay is described as follows: human PMI inhibitors, high substrate, primary screen, biochemical, fluorescence intensity, high mannose 6-phosphate (AID 1220). The note with it: recombinant PMI enzyme, coupled fluorescence intensity; at 20 µM; active compounds read high.
In general, inhibition refers to the change of the read-out against control, counted positive when it falls. With `NNc1ccc2c(C(F)(F)F)cc(C(F)(F)F)nc2n1`, the inhibition was -7.7%.

With `Cc1ccc(C2NC(=O)c3c(sc(C)c3C)N2)c(O)c1` (centres undefined), the inhibition is -21.9%.

In the case of `O=c1cnnc(Nc2cccc(F)c2)[nH]1`, the inhibition was -14.5%.

With `Cc1cccc(CCN(CC(=O)NC2CCCCC2)C(=O)c2csnn2)c1`, the inhibition was -6%.

For `CCN(CC)C(=O)CSc1nc2ccccc2c(=O)n1OC`, the inhibition is 4.5%.

As to `Cc1cccc(N2C(=O)c3cccc(Oc4ccc(Cl)cc4)c3C2=O)c1`, the inhibition was 13.8%.

In the case of `CN(CCC#N)C(=O)COc1ccc(Br)cc1Cl`, the inhibition was -5.3%.

Turning to `O=C1/C(=C/c2ccco2)Cc2ccccc21`, the inhibition is 16%.

As for `Fc1ccc(NC(=S)N2CCn3cccc3C2c2cccnc2)cc1` (centres undefined), the inhibition was 1%.

As for `CCNc1nc(NCC)nc(C(=O)NN)n1`, the inhibition is -16.1%.

Turning to `COc1ccc(C(=O)CCNc2ccc3c(c2)OCCO3)cc1`, the inhibition is 58% (active).

With `CNc1nc(-c2c[nH]c3ccccc23)cs1`, the inhibition was -53.9%.

With `CN(C1=C(NC(=O)c2ccc(Cl)cc2)C(=O)c2ccccc2C1=O)c1ccccc1`, the inhibition was 25.2%.

Regarding `Cc1nn(-c2ccccc2)c(C)c1C(=O)OCC(=O)c1c(N)n(CC(C)C)c(=O)n(C)c1=O`, the inhibition was 4.3%.

For the molecule `CCOc1cc(N2CCOCC2)c(OCC)cc1NS(=O)(=O)c1ccc(Cl)s1`, the inhibition was 54.3% (active).

Consider `COc1ccc(CN2CCNC(=O)C2CC(=O)N2CCCCO2)cc1OC` (centres undefined), for which the inhibition is 45.9%.

For the molecule `CCc1cc(=O)oc2cc(C)c3c(C)coc3c12`, the inhibition was 4.2%.

As for `CC1=CC(C)(C)N(C(=O)CNC2CCCCC2)c2cc(C)ccc21`, the inhibition was 2.1%.

Consider `CC1CCCN(S(=O)(=O)c2ccc(S(=O)(=O)N3CCC4(CC3)OCCO4)cc2)C1` (centres undefined), for which the inhibition was 2.2%.

As for `Cc1nc2c(c(=O)n1CCC1=CCCCC1)c1nc3ccccc3nc1n2/N=C/c1ccco1`, the inhibition was 15.8%.

As for `CCC1CCCCN1C(=S)Nc1cccc(S(=O)(=O)N(C)C)c1` (centres undefined), the inhibition was -6.4%.

In the case of `COc1cccc(NC(=O)CSCC(=O)O)c1`, the inhibition is 8.3%.

As for `CCOC(=O)N1CCN(C(=O)Nc2ccc3nc(-c4ccccn4)c(-c4ccccn4)nc3c2)CC1`, the inhibition was 25.7%.

As to `O=C(c1cc(-c2ccco2)on1)N1CCOCC1`, the inhibition is 26.3%.

In the case of `CN(C)C(=O)c1cn(-c2ccccc2)nc1-c1cccs1`, the inhibition is -7.1%.

As for `NC(=O)Cc1ccc(C(=O)c2ccccc2F)s1`, the inhibition was -7%.

For `COc1ccc(/C=N/OCC(=O)Nc2ccc3c(c2)OCO3)c(OC)c1`, the inhibition was 10.9%.

For `CCC(NC(=O)CCc1ccccc1)c1ccccc1` (centres undefined), the inhibition is 0.5%.

With `COc1ccc(NC(=O)c2cc(S(=O)(=O)N3CCCCC3)ccc2N2CCCCC2)cn1`, the inhibition was 55.3% (active).

Regarding `Cc1ccc(-c2cc(C)nc3nc(N)nn23)cc1`, the inhibition is 4.6%.

Take `COc1ccc(-c2cnc(N)nc2-c2ccc(OC)cc2O)cc1`: the inhibition was 11.9%.

In the case of `O=C(NC1CCCCC1)c1cc(Cl)nc2ccccc12`, the inhibition was 1.4%.

For the molecule `O=C(O)C1=C[C@H](c2csc3ccccc23)C[C@H](OCCCCO)O1`, the inhibition was -1.5%.

`NC(=O)C1=C[C@H](c2csc3ccccc23)C[C@H](OCCCCO)O1`: the inhibition was 63.4% (active).

Regarding `Cc1cc(=O)[nH]c(N/N=C/c2ccc([N+](=O)[O-])cc2)n1`, the inhibition is -4.6%.

Turning to `Cc1ccc(S(=O)(=O)n2cnc3ccccc32)c(C)c1`, the inhibition is 81.3% (active).

`C=CCn1c(NC(=O)c2ccccc2Cl)c(C#N)c2nc3ccccc3nc21`: the inhibition is 54.5% (active).

Turning to `O=C(Oc1c(CN2CCOCC2)cc(Cl)c2cccnc12)c1ccccc1`, the inhibition is 56.3% (active).

`CCOc1cc(NC(=S)NCC2CCCO2)c(OCC)cc1NC(=O)c1cccc(F)c1` (centres undefined): the inhibition is 53.7% (active).

`COc1cccc(CN2CCNC(=O)C2CC(=O)NCCn2cccn2)c1OC` (centres undefined): the inhibition was 16.7%.

Regarding `NC(=O)C1CCN(c2ncccc2[N+](=O)[O-])CC1`, the inhibition was -3.3%.

Regarding `O=C(c1ccccc1F)c1cc2c(cc1[N+](=O)[O-])OCCO2`, the inhibition was 51.7% (active).

Take `COc1ccc(C2C(C(C)=O)=C(O)C(=O)N2CCCn2ccnc2)cc1` (centres undefined): the inhibition was -4%.

For `Cc1ccc(-c2[nH]c(-c3ccccc3)nc2SCC(=O)NCC2CCCO2)cc1` (centres undefined), the inhibition was 3.3%.

For the molecule `Cc1[nH]n(-c2ccccc2)c(=O)c1C(c1ccccc1C(=O)O)c1c(C)[nH]n(-c2ccccc2)c1=O`, the inhibition was -21.9%.

Turning to `Cc1ccc(NC(=O)c2cc(S(=O)(=O)N3CCCCC3)ccc2N2CCOCC2)cc1F`, the inhibition was 9.5%.

As to `O=C(Nc1ccc(Cl)cn1)c1ccc(-c2cc(Cl)ccc2Cl)o1`, the inhibition was -2.7%.

As for `O=C1C(Cl)=C(NCCN2CCCCC2)C(=O)c2ccccc21`, the inhibition is 54.3% (active).

Take `COc1ccc(S(=O)(=O)Nc2cc3c(C(C)=O)c(C)oc3c3ccccc23)cc1`: the inhibition was -0.8%.

For `COC(=O)c1c(C)[nH]c(O)c1C=Nc1ccc(C#N)cc1`, the inhibition was 1.7%.

With `CCCN1C2CCCC1CC(NC(=O)c1ccccc1OCC)C2` (centres undefined), the inhibition was 0%.

For the molecule `CCOc1ccc(N(Cc2cc3cc(OC)ccc3[nH]c2=O)C(=O)C2CCCO2)cc1` (centres undefined), the inhibition was 13.8%.

With `CCN(CC)c1ccc(/C=N/Nc2cccc(C)c2)c(O)c1`, the inhibition was -62.5%.

On to `CCN1C(=O)/C(=C/C=C2/SCCN2C)SC1=S`, for which the inhibition was 27.6%.

As to `COc1ccc(/C=N/NC(=O)c2nn(-c3ccc(Cl)cc3)c(=O)c3c(N)scc23)cc1`, the inhibition is 41.9%.

With `O=C1C=C(Nc2ccccc2)c2ccccc2C1=O`, the inhibition is 64.6% (active).

For the molecule `CCC(=O)Nc1cc(C(C)C)c(O)cc1C`, the inhibition was -2.4%.

As to `CCn1ncc(Br)c1C(=O)Nc1ccc2c(c1)OCCO2`, the inhibition was 0.3%.

Regarding `CCN1CCN(C(c2cccs2)C(C)NC(=O)NC2CCCCC2)CC1` (centres undefined), the inhibition was 6%.

For `COc1ccccc1-n1c(C)c2c(OC)cccc(=O)c2c1C`, the inhibition was 54.7% (active).

As for `O=C(O)C(=O)Cc1c[nH]c2ccccc12`, the inhibition was -4.1%.

As to `Cc1ccc(OCC(O)CN2C(=O)NC(C)(C)C2=O)cc1` (centres undefined), the inhibition was 5.5%.

For the molecule `CCOC(=O)C1(C)C=C(Nc2ccc(OC)cc2)C(=O)N1c1ccc(OC)cc1` (centres undefined), the inhibition is 18%.

For `O=C(CCN1C(=O)c2ccccc2C1=O)N(CCO)Cc1ccccc1`, the inhibition was 0.1%.

For the molecule `NC(N)=N/N=C/c1ccc(OCc2ccccc2)cc1`, the inhibition is 1.2%.

For `CC(=O)Nc1ccc(S(=O)(=O)NNC(=O)COc2cccc3ccccc23)cc1`, the inhibition was 1.3%.

For the molecule `Cc1cc(NC(=O)COc2cccc3cccnc23)no1`, the inhibition is 51.1% (active).

Regarding `CCOC(=O)c1nn(-c2ccc(OC)cc2)c(=O)c2c(N)scc12`, the inhibition was 27.4%.

For the molecule `Cc1cc(N)n(-c2ccc(C(=O)O)cc2)n1`, the inhibition was 2.1%.

On to `Cc1cc(C2=NNC(=NCCc3ccccc3)SC2)c(C)n1CC1CCCO1` (centres undefined), for which the inhibition is -32.7%.

For the molecule `Cc1cccc(C(=O)NC2CCN(CC(=O)NCc3cccs3)CC2)c1`, the inhibition is -0.6%.

`CCOc1cc(/C=C2\C(=O)N(c3ccc(C(N)=O)cc3)N=C2C)ccc1OC(=O)c1cccs1`: the inhibition is 61.4% (active).

For `COc1cccc(CNc2ccc(N3CCC(C)CC3)cc2)c1OC`, the inhibition is 63.1% (active).

As to `CCN1C(=O)/C(=C/C=C2\C=CN(CC)c3ccccc32)SC1=S`, the inhibition is 64.1% (active).

With `CC(C)C(=O)NC(NC(=O)C(C)C)c1ccc([N+](=O)[O-])cc1`, the inhibition is -13.1%.

As for `CCOC(=O)Cn1c(-c2cccnc2Cl)nc2cc(Cl)c(Cl)cc21`, the inhibition was 21.1%.

Turning to `O=C(N/N=C/c1c[nH]c2ccccc12)c1ccn(Cc2ccc(Cl)cc2)n1`, the inhibition was 1.6%.

In the case of `COC(=O)CSc1cc(C)nc2ccc(OC)cc12`, the inhibition is 7.7%.

Turning to `CCN1CCN(CC(=O)NC2CCCC2)C(=O)C1=O`, the inhibition is 5.9%.

Regarding `Cc1cc([N+](=O)[O-])ccc1NC(=O)C[n+]1ccc(N(C)C)cc1`, the inhibition was -1.5%.

Turning to `Cc1cc(NN)nc(NS(=O)(=O)c2ccccc2)n1`, the inhibition was 5%.

For `Cn1cnc2cc(NC(=O)c3ccc(Cl)cc3)ccc21`, the inhibition is -16.1%.

In the case of `S=C(c1ccc2c(c1)OCO2)N1CCCC1`, the inhibition was 7.1%.

Take `CCOc1ccc(NC(=O)C2CC(C)=C(C)CC2C(=O)O)cc1` (centres undefined): the inhibition was 0.7%.

As for `Cc1c(Cl)cccc1NC(=O)CSc1nnc(CCNC(=O)OC(C)(C)C)o1`, the inhibition was 3.7%.

Turning to `O=C(O)CN(c1ccc2c(c1)OCCO2)S(=O)(=O)c1ccccc1`, the inhibition was -2.6%.

Take `CC(C)/C(=N/Nc1ccccc1[N+](=O)[O-])c1ccccc1`: the inhibition is 54.4% (active).

`Oc1ccc(NC(=S)Nc2ccc(O)cc2)cc1`: the inhibition is 66.7% (active).

`COc1cccc(C2CC(c3ccc(C(C)C)cc3)n3nc(N)nc3N2)c1` (centres undefined): the inhibition was 11.2%.

Take `CC(=O)NCCc1ccc(S(=O)(=O)N2CCOCC2)cc1`: the inhibition was -2.7%.

Take `Cc1nn(C)c(C)c1CS(=O)(=O)c1ccccc1`: the inhibition was 2.6%.

With `O=c1[nH]c2ccc(Cl)cc2c(O)c1Cc1ccccc1`, the inhibition is 3.4%.

As for `Cn1c(=O)[nH]c(=O)c2c1nc(N1CCCC1)n2CC(O)COc1ccccc1` (centres undefined), the inhibition is 3.3%.

Turning to `O=C(CN(C(=O)CNS(=O)(=O)c1ccccc1)c1ccc2c(c1)OCCO2)NCc1ccco1`, the inhibition was -2.1%.

Turning to `CC(=O)c1coc2c1cc(O)c1ccccc12`, the inhibition was 4.7%.

As for `Cc1sc2nc(CN3CCOCC3)nc(NCCc3ccccc3)c2c1C`, the inhibition is 2%.

As for `CC(C)C(NC(=O)c1ccccc1Cl)C(=O)OCc1nc2scc(-c3ccccc3Cl)c2c(=O)[nH]1` (centres undefined), the inhibition is -15.4%.

Take `c1ccc2c(c1)CCN(C1=Nc3cccc4cccc1c34)C2`: the inhibition was 60.2% (active).

As to `CCOC(=O)c1c(-c2ccccc2)[nH]c2ccc(O)cc12`, the inhibition was 5.9%.

As for `Cc1cccc(C)c1NC(=O)C1=C(O)c2sccc2N(C)S1(=O)=O`, the inhibition was 2.2%.

In the case of `CCCCn1c(NC(=O)c2ccc(Br)o2)c(S(=O)(=O)c2ccccc2)c2nc3ccccc3nc21`, the inhibition is 5.9%.

For the molecule `CCOC(=O)c1ccc(N2C(=O)CC(N3CCOCC3)C2=O)cc1` (centres undefined), the inhibition was -0.3%.

Consider `CCOc1cc(CNc2ccc(O)cc2)cc(Br)c1OCc1ccccc1F`, for which the inhibition is 29.5%.

For `COc1cc2c(cc1O)CC[n+]1cc3c(OC)c(OC)ccc3cc1-2`, the inhibition was 39.9%.
